Potency and outcome data for seven compounds are collected here from PubChem BioAssay (Tox21).

Values joined by “and” are separate entries in the source; they are usually repeats but may differ in a detail not shown here. Equal entries are not always repeated. Results filed as inconclusive are left out. A structure can be active in one record and inactive in another. Active and inactive are the calls of the source. Unless noted, the call rests on the fitted dose curve; in most records, active means well fitted curve in the direction sought with a large enough effect in the repeat runs; inconclusive means weak or mixed curves; inactive means no such curve, though single readings can be large; an effect the other way counts as inactive or inconclusive.

A short description of assay [1]: qHTS assay to identify aromatase inhibitors - cell viability counter screen (AID 743084).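 Further: cells stimulated with testosterone during compound exposure; nearly all actives have a fitted effect of over 55% in size.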 Further: potency means the concentration at half of the fitted maximal effect.
The target in assay [2] is Aryl hydrocarbon receptor (Homo sapiens) (UniProt P35869). The assay is described as follows: qHTS assay to identify small molecule that activate the aryl hydrocarbon receptor (AhR) signaling pathway (AID 743085).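 Further: HG2L7.5c1 human HepG2 liver cells with stably integrated DRE-driven firefly reporter; series mostly up to about 70 µM; nearly all actives have a fitted effect of over 15% in size.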 The method, boiled down: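 Luminescence (ONE-Glo) from a dioxin-responsive-element luciferase reporter in HG2L7.5c1 HepG2 cells after 24 hr compound exposure at 37C; viability measured by CellTiter-Fluor fluorescence beforehand.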
Chain of Aryl hydrocarbon receptor (Homo sapiens) (P35869 whole entry, looked up): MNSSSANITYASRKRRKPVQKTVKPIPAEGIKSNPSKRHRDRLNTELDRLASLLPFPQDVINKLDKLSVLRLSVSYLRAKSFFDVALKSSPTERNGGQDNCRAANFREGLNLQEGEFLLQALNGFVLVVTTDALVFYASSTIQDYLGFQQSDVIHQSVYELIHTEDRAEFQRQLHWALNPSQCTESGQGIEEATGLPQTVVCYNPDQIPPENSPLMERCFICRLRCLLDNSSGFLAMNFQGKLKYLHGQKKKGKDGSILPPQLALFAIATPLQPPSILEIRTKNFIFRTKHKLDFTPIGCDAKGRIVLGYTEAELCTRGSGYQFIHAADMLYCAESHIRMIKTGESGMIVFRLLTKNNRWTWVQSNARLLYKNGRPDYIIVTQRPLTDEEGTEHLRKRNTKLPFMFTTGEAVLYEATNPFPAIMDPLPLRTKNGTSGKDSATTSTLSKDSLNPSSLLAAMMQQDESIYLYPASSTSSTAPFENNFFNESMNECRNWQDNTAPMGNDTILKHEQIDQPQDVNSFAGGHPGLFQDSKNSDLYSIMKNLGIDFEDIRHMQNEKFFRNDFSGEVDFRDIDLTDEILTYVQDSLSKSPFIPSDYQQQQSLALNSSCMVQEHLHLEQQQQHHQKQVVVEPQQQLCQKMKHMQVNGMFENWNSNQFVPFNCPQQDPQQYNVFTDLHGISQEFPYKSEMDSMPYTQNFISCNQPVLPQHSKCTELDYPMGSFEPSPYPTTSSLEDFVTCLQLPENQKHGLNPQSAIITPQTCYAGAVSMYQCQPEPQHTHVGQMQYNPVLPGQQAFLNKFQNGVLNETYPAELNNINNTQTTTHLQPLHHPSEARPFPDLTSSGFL

Assay [3] can be described thus: qHTS assay to identify small molecule that activate the aryl hydrocarbon receptor (AhR) signaling pathway - cell viability counter screen (AID 743086). Further: nearly all actives have a fitted effect of over 45% in size. Further: potency means the concentration at half of the fitted maximal effect. An outline of the steps:
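Cytotoxicity counter screen: CellTiter-Fluor signal (30 min, 37 C) in 4000 HepG2 cells/well carrying the DRE-luciferase reporter, following 24 h compound exposure at 37 C.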

For assay [4], the target named is Peroxisome proliferator-activated receptor gamma (Homo sapiens) (UniProt P37231). The experiment in a line: qHTS assay to identify small molecule agonists of the peroxisome proliferator-activated receptor gamma (PPARg) signaling pathway (AID 743094; active means well fitted activation curve with a large enough effect in the signal ratio in the repeat runs, not every such curve was filed as active; the % refers to the signal ratio). The method, boiled down: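 Cell-based bla reporter, HEK293H background, PPARg-driven UAS. Pre-incubation 5 h, 37C, 5% CO2. Compound 17 h, 37C. Substrate 1 h RT; fluorescence.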
Chain of Peroxisome proliferator-activated receptor gamma (Homo sapiens) (P37231 whole entry, looked up): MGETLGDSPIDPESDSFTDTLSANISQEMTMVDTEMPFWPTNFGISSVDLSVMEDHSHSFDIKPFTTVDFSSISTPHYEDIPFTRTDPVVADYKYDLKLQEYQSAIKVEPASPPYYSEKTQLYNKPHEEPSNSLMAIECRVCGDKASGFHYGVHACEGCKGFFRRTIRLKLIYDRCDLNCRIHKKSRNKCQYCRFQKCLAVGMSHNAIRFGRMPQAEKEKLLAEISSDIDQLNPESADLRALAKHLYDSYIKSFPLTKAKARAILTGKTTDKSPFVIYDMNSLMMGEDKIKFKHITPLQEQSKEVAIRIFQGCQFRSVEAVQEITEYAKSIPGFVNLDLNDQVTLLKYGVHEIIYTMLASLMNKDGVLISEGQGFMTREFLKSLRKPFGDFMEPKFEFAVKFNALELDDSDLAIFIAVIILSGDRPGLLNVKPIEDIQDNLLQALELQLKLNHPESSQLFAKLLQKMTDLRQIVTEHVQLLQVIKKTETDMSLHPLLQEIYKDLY

For assay [5] the target is unchanged. The experiment in a line: qHTS assay to identify small molecule antagonists of the peroxisome proliferator-activated receptor gamma (PPARg) signaling pathway (AID 743191; calls by dose curve; further: nearly all actives have a fitted effect of over 30% in size; further: potency means the concentration at half of the fitted maximal effect). An outline of the steps: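 Beta-lactamase reporter under UAS control in HEK293H PPARg-bla cells; compound treatment 17 h at 37C. Read-out: fluorescence intensity after 1 h room-temperature incubation with LiveBLAzer B/G FRET substrate.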

The nature of assay [6]: qHTS assay to identify small molecule antagonists of the peroxisome proliferator-activated receptor gamma (PPARg) signaling pathway - cell viability counter screen (AID 743194). Further: nearly all actives have a fitted effect of over 55% in size. Further: potency means the concentration at half of the fitted maximal effect. The method, boiled down: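 Viability was measured as CellTiter-Glo luminescence in GeneBLAzer PPARg UAS-bla HEK293H cells. These cells had been exposed 17 h at 37 C to compounds together with rosiglitazone at 50 nM final, with the beta-lactamase readout taken in the same wells.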

Assay [7] in a line: qHTS assay for small molecule agonists of the antioxidant response element (ARE) signaling pathway (AID 743202; active means well fitted activation curve with a large enough effect in the signal ratio in the repeat runs, not every such curve was filed as active; the % refers to the signal ratio; further: potency means the concentration at half of the fitted maximal effect). The method, boiled down: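 After 16 hours of compound treatment at 37 C, HepG2 cells with a stably integrated ARE-driven beta-lactamase reporter were loaded 2 hours at room temperature with LiveBLAzer B/G FRET substrate and fluorescence intensity measured.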
Assay [8] is described as follows: qHTS assay for small molecule agonists of the antioxidant response element (ARE) signaling pathway - cell viability counter screen (AID 743203; calls by dose curve; further: nearly all actives have a fitted effect of over 55% in size). An outline of the steps: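 Measured in the same wells as the beta-lactamase ARE reporter, this read-out is CellTiter-Glo luminescence from HepG2 ARE-bla cells given compounds for 16 hrs.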
Assay [9] can be described thus: qHTS assay for small molecule activators of the heat shock response signaling pathway - cell viability counter screen (AID 743209). Further: nearly all actives have a fitted effect of over 50% in size. Further: potency means the concentration at half of the fitted maximal effect. The method, boiled down:
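Same-well multiplex: after 2.5 h room-temperature incubation with LiveBLAzer B/G substrate and fluorescence reading, CellTiter-Glo reagent was added to HSE-bla HeLa cells that had received compound for 5 h at 37 C; luminescence read after 30 min.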

A short description of assay [10]: qHTS assay to identify small molecule agonists of the peroxisome proliferator-activated receptor delta (PPARd) signaling pathway - cell viability counter screen (AID 743211). Further: nearly all actives have a fitted effect of over 55% in size. Further: potency means the concentration at half of the fitted maximal effect. The method, boiled down: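 Viability was measured as CellTiter-Glo luminescence (30 min, room temperature) in the same wells as the beta-lactamase readout. GeneBLAzer PPARd UAS-bla HEK293H cells received compound after 5 h plating and were incubated 17 h at 37 C.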

A short description of assay [11]: qHTS assay to identify small molecule antagonists of the peroxisome proliferator-activated receptor delta (PPARd) signaling pathway - cell viability counter screen (AID 743213). Further: nearly all actives have a fitted effect of over 50% in size. Further: potency means the concentration at half of the fitted maximal effect. The method, boiled down:
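CellTiter-Glo was added to PPARd-bla HEK293H wells following 17 h compound treatment in the presence of 300 nM L165041. Luminescence was recorded after 30 min at room temperature.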

Assay [12] is described as follows: qHTS assay to identify small molecule agonists of the farnesoid-X-receptor (FXR) signaling pathway - cell viability counter screen (AID 743218). Further: nearly all actives have a fitted effect of over 45% in size. Further: potency means the concentration at half of the fitted maximal effect. The method, boiled down:
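Readout: CellTiter-Glo luminescence, 30 min RT, multiplexed after the FXR-bla FRET reading. HEK 293T FXR-UAS-bla cells received compound 5 h post-plating and were incubated 16 h at 37 C.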

A short description of assay [13]: qHTS assay to identify small molecule antagonists of the farnesoid-X-receptor (FXR) signaling pathway - cell viability counter screen (AID 743221; active means well fitted cell-killing curve with a large enough effect in the repeat runs, not every such curve was filed as active; further: nearly all actives have a fitted effect of over 50% in size; further: potency means the concentration at half of the fitted maximal effect). An outline of the steps:
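Cytotoxicity counter screen run in the FXR-bla reporter wells: HEK 293T cells exposed to compound with 50 uM (final) chenodeoxycholic acid for 16 h, 37 C, then viability measured by CellTiter-Glo luminescence after 30 min, room temperature.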

The target in assay [14] is Vitamin D3 receptor (Homo sapiens) (UniProt P11473). The assay is described as follows: qHTS assay to identify small molecule agonists of the vitamin D receptor (VDR) signaling pathway (AID 743222; calls by dose curve). An outline of the steps: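 Following 4 h attachment at 37C, VDR-bla cells (2,000 per well) received DMSO-dissolved compounds or controls. After 16 h incubation, LiveBLAzer B/G FRET substrate was added and fluorescence read 2 h later at room temperature.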
Chain of Vitamin D3 receptor (Homo sapiens) (P11473 whole entry, looked up): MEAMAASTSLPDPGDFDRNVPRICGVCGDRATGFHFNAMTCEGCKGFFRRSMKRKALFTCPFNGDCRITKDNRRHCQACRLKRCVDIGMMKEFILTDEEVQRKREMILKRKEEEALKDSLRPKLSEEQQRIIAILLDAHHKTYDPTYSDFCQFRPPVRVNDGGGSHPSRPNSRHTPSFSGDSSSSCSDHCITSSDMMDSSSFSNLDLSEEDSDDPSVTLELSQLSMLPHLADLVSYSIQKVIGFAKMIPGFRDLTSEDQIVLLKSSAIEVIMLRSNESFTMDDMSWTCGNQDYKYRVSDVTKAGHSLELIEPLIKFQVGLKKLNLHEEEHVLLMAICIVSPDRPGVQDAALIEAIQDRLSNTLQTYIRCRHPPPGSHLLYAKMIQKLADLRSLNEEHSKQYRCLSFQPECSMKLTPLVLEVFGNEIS

Assay [15] has the same target. The assay is described as follows: qHTS assay to identify small molecule antagonists of the vitamin D receptor (VDR) signaling pathway (AID 743223; active means well fitted inhibition curve with a large enough effect in the signal ratio in the repeat runs, not every such curve was filed as active; the % refers to the signal ratio; further: potency means the concentration at half of the fitted maximal effect). The method, boiled down: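 Antagonist mode: compound added to VDR-bla cells alongside agonist 1alpha,25-dihydroxyvitamin D3 (3 nM final), incubation 16 h at 37C. Read-out is LiveBLAzer FRET fluorescence, 2 h at room temperature.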

In assay [16] the target is Peroxisome proliferator-activated receptor delta (Homo sapiens) (UniProt Q03181). The experiment in a line: qHTS assay to identify small molecule agonists of the peroxisome proliferator-activated receptor delta (PPARd) signaling pathway (AID 743212; calls by dose curve). The method, boiled down: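 Beta-lactamase reporter readout: a ratiometric FRET signal from the LiveBLAzer substrate after 2 h at room temperature. Compound exposure at 37 °C in PPARδ-bla HEK293H cells driven by an upstream activator sequence.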
Chain of Peroxisome proliferator-activated receptor delta (Homo sapiens) (Q03181 whole entry, looked up): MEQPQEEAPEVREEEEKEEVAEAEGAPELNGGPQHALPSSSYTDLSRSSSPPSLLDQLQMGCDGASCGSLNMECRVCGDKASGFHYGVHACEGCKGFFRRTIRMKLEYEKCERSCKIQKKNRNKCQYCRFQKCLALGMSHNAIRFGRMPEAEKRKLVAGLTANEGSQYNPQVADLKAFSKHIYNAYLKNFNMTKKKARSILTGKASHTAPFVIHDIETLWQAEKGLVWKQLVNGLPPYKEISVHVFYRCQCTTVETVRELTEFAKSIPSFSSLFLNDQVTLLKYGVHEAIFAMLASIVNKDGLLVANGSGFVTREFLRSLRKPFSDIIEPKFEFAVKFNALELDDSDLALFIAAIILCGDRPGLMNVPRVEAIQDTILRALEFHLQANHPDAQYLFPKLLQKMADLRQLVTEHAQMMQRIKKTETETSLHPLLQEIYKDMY

For assay [17] the target is unchanged. The assay is described as follows: qHTS assay to identify small molecule antagonists of the peroxisome proliferator-activated receptor delta (PPARd) signaling pathway (AID 743215; active means well fitted inhibition curve with a large enough effect in the signal ratio in the repeat runs, not every such curve was filed as active; the % refers to the signal ratio;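 further: cells stimulated with agonist L165041 at 300 nM final during compound exposure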; further: potency means the concentration at half of the fitted maximal effect). The method, boiled down:
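Fluorescence from cleaved LiveBLAzer B/G FRET substrate (2 h, room temperature) reports PPARd-driven beta-lactamase in HEK293H UAS-bla cells. Cells had been treated 17 h at 37 C with compound plus 300 nM final L165041.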

Assay [18] has as its target Bile acid receptor (Homo sapiens) (UniProt Q96RI1). The assay is described as follows: qHTS assay to identify small molecule antagonists of the farnesoid-X-receptor (FXR) signaling pathway (AID 743217; active means well fitted inhibition curve with a large enough effect in the signal ratio in the repeat runs, not every such curve was filed as active; the % refers to the signal ratio). The method, boiled down:
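FRET fluorescence after 2 h room-temperature LiveBLAzer loading gives the readout. Prior step: FXR-bla HEK 293T cells, seeded and incubated 5 h, received test compounds plus 50 uM final CDCA for 16 h at 37 °C.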

The target is the same in assay [19]. The experiment in a line: qHTS assay to identify small molecule agonists of the farnesoid-X-receptor (FXR) signaling pathway (AID 743220; active means well fitted activation curve with a large enough effect in the signal ratio in the repeat runs, not every such curve was filed as active; the % refers to the signal ratio). An outline of the steps:
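FXR-UAS-bla HEK 293T cells carrying a UAS-driven beta-lactamase reporter were plated for 5 h at 37C/5% CO2, then exposed to DMSO-dissolved Tox21 10K compounds for 16 h at 37C. A LiveBLAzer B/G FRET substrate was loaded for 2 h at room temperature before fluorescence reading.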

Assay [20] in a line: qHTS assay for small molecule activators of the heat shock response signaling pathway (AID 743210; active means well fitted activation curve with a large enough effect in the signal ratio in the repeat runs, with a control signal flat, not every such curve was filed as active; the % refers to the signal ratio; further: series mostly up to about 63 µM). An outline of the steps:
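Compound exposure lasted 5 h at 37 C in HeLa cells carrying a heat-shock-element-driven beta-lactamase reporter. Read-out: fluorescence intensity after 2.5 h room-temperature loading with LiveBLAzer B/G FRET substrate.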

Chain of Bile acid receptor (Homo sapiens) (Q96RI1 whole entry, looked up): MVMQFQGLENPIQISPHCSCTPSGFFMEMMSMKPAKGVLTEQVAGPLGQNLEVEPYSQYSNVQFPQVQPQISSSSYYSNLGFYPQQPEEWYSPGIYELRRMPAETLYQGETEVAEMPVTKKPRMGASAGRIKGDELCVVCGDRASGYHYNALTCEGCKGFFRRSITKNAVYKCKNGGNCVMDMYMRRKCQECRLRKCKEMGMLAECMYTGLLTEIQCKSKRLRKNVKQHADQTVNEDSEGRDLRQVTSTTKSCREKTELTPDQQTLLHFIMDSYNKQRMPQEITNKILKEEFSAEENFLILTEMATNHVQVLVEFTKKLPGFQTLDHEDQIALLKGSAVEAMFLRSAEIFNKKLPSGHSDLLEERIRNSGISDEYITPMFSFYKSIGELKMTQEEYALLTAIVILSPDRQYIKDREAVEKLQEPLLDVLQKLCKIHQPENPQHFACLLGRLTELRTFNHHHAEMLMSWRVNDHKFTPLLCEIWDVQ

In the case of `CN1CCC[C@H]1c1cccnc1`, the Potency entry in assay [1], in assay [2], in assay [3], in assay [4], in assay [5] and in [6] was “inactive” throughout. The Potency entry in assay [7], in assay [8], in assay [9], in assay [10], in assay [11] and in assay [12] was “inactive” each time. The Potency result in assay [13], in [14] and in [15] was “inactive” in each case.

Turning to `Cc1c(C(=O)O)c(O)cc2c1C(=O)c1c(O)c([C@@H]3O[C@H](CO)[C@@H](O)[C@H](O)[C@H]3O)c(O)c(O)c1C2=O`, the Potency was 29.8 µM (active) and 13.3 µM (active) and 24.3 µM (active) in assay [1]; 26.6 µM (active) and 21.7 µM (active) in assay [3]. Besides, the Potency result in [2], in assay [4], in assay [5], in assay [6], in assay [8] and in [9] was “inactive” each time. In addition, the Potency result in [10], in assay [16], in assay [11], in assay [17], in assay [18] and in [12] was “inactive” throughout. The Potency entry in [13], in assay [14] and in assay [15] was “inactive” throughout. For the same compound, the outcome in assay [19] was inactive.

Consider `O=C1O[C@H]([C@@H](O)CO)C(O)=C1O`, for which the Potency entry in [1], in assay [2], in [3], in assay [4], in [5] and in assay [6] was “inactive” each time. The Potency result in assay [7], in assay [8], in [9], in assay [10], in assay [11] and in assay [12] was “inactive” each time. Moreover, in [13], the Potency result was “inactive”.

On to `Cn1c(=O)c2c(ncn2C)n(C)c1=O`, for which the Potency entry in assay [1] was “inactive and 55.1 µM (active)”; in assay [3], “inactive and 69.4 µM (active)”. Further, the Potency entry in assay [2], in [6], in assay [7], in assay [8], in assay [9] and in assay [10] was “inactive” in each case. The Potency result in assay [11], in assay [12] and in assay [13] was “inactive” each time. The compound was called inactive in assay [20].

As to `CCCC[P+](CCCC)(CCCC)CCCC`, the Potency entry in assay [1], in assay [2], in assay [3], in assay [6], in [7] and in [8] was “inactive” each time. Besides, the Potency entry in assay [9], in assay [10], in assay [11], in assay [18], in assay [12] and in assay [13] was “inactive” throughout. In addition, the Potency result in [14] and in assay [15] was “inactive” in each case. The compound was called inactive in [20] and in [19].

Turning to `C=C1CC[C@H](O)C/C1=C\C=C1/CCC[C@]2(C)[C@@H]([C@H](C)CCCC(C)C)CC[C@@H]12`, the Potency entry in [1], in assay [2] and in [3] was “inactive” in each case. In addition, the Potency in assay [5] is 54.4 µM (active); in [6] it was 61.1 µM (active); in assay [7] it was 21.5 µM (active); in assay [9], 48.5 µM (active); in assay [11] it was 43.2 µM (active); in assay [12], 48.5 µM (active). Moreover, the Potency in [13] is 48.5 µM (active). Further, the result in assay [19] was inactive.

For the compound `CN(C)C(=S)SC(=S)N(C)C`, the Potency in assay [1] is 3.35 µM (active) and 994 nM (active) and 486 nM (active); in assay [3] it was 1.57 µM (active) and 1.09 µM (active); in assay [10] it was 710 nM (active) and 389 nM (active) and 1.33 µM (active); in assay [11], 3.99 µM (active) and 549 nM (active) and 944 nM (active); in assay [17] it was 0.596 µM (active); in assay [12], 502 nM (active) and 2.45 µM (active) and 1.68 µM (active). Further, the Potency in [13] is 564 nM (active) and 1.68 µM (active); in [15], 27.5 µM (active). Moreover, the Potency result in assay [2], in [5] and in [6] was “inactive” throughout.
